Bioassay records: PubChem, several laboratories
The list is not random: actives were taken first. Their share in the collection is about 4.1%.
MEKK2mut PB1 HTS = signal of MEK5 binding to mutant human MEKK2 PB1 domain; bead flow cytometry, Alexa488-MEK5 binding to MEKK2 mutant; percent response, % at 10 µM; 290,000 compounds, 0.35% hits; AID 1530; in the data active = percent response above about 24%, passing the limit was not always enough
MEKK3 PB1 HTS = modulators (inhibitors or enhancers) of MEK5 binding to human MEKK3 PB1 domain. Q99759. 290,000 compounds, 1.4% hits. bead-based flow cytometry, Alexa488-MEK5 binding to MEKK3; actives lie on both sides; 0 = blocked by unlabeled MEK5, 100 = vehicle. binding response (% of control), % at 10 µM;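 active = binding response more than 3 SD above or below the average of its plate-row segment, actives on both sides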;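 note: Alexa488 bead fluorescence after subtracting the streptavidin-only scavenger bead signal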
MEKK2wt PB1 HTS = raises or lowers MEK5 binding to wildtype human MEKK2 PB1 domain; Q9Y2U5; bead flow cytometry, Alexa488-MEK5 binding to MEKK2 WT; actives lie on both sides; binding response (% of control), % at 10 µM; 290,000 compounds, 1.1% hits; AID 1531; in the data active = binding response below about 67% or above about 130%
CHT inh = inhibitors of human choline transporter CHT; CHT-expressing cells, membrane potential dye, choline response; hits give low values; B-score at 10 µM; 310,000 compounds, 0.86% hits;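 active = B-score over 3 SD under the library average, and starting fluorescence ratio not unusually high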;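 note: choline stimulus applied at its EC90 after an EC20 pre-addition; B-score computed on integrated fluorescence ratio after choline addition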
Target sequence (Q9GZV3 whole entry, looked up): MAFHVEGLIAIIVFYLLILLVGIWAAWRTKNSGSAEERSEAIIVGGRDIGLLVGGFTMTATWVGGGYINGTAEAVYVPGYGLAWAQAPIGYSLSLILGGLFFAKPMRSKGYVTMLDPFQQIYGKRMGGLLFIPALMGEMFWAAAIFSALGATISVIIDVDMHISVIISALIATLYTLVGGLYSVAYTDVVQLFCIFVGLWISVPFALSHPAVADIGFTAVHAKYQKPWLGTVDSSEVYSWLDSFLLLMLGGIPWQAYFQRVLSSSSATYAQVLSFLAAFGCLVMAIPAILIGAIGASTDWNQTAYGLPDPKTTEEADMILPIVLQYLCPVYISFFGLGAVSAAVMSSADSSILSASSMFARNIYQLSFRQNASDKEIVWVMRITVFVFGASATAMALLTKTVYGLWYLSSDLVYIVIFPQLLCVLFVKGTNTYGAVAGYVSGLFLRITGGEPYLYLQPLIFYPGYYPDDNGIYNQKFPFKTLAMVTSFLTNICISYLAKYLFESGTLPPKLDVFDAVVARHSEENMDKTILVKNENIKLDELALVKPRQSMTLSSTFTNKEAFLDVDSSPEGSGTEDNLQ
CHT PAM = allosterically activates the human high affinity choline transporter; Q9GZV3; CHT-expressing cells, membrane potential dye, choline EC20; hits give high values; LV-AA mutant CHT in HEK293 cells; B-score at 10 µM; 310,000 compounds, 0.49% hits;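 active = initial fluorescence not abnormally high and integrated response B-score, plate-corrected, over 3 SD above library mean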
Mot1-301 SUMO = blocks SUMOylation pathway, rescuing yeast Mot1-301 growth; S. cerevisiae Mot1-301 growth rescue, ATP luminescence, 38.5C; percent above DMSO median, 100 means doubled; growth rescue, % at 18.8 µM; 320,000 compounds, 1% hits;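 active = every valid replicate shows activation above 250% relative to neutral control wells; inactive = the rest, any valid replicate at or below 250%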
MEKK2wt confirm = raises or lowers MEK5 binding to wildtype human MEKK2, retest; 5,900 compounds, 2.4% hits; bead flow cytometry, Alexa488-MEK5 binding to MEKK2 WT; actives lie on both sides; shares compounds with MEKK3 PB1 HTS; binding response (% of control), % at 10 µM; in the data active = binding response below about 16% or above about 210%; inactive = in between
MEKK2mut confirm = signal of MEK5 binding to mutant human MEKK2, retest; percent response, % at 10 µM; 5,900 compounds, 2% hits; bead flow cytometry, Alexa488-MEK5 binding to MEKK2 mutant; shares compounds with MEKK3 PB1 HTS; AID 1893; in the data active = percent response mostly above about 71%, no sharp cut-off; inactive = mostly below about 38%;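 note: higher means compound restores mutant binding toward wildtype level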
MEKK3-MEK5 inh = confirmation of inhibitors of MEK5 binding to human MEKK3; shares compounds with MEKK3 PB1 HTS; bead flow cytometry, Alexa488-MEK5 binding to MEKK3; hits give low values; binding response (% of control), % at 10 µM; 5,900 compounds, 1.8% hits; AID 1894;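 active = binding response below 72% of control, or above a set upper limit, though filed actives all read lower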;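 note: lower values mean stronger disruption of MEK5 binding to MEKK3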
Each line names hits and unclear results; the compound was inactive in the other large screens (follow-up assays come after a bar, where shown); [ ] = another dose, or the depositor's remark.

COc1cccc(NC(=O)C2COc3ccccc3O2)c1 (stereo not drawn)	none
O=C(O)c1cc(Cl)c(Cl)cc1C(=O)NCc1ccco1	none
CC(C)(C)c1ccc(/C=C/C(=O)c2ccc(NC3=NCCCS3)cc2)cc1	MEKK2wt PB1 HTS 139 | MEKK2wt confirm inactive | MEKK2mut confirm inactive | MEKK3-MEK5 inh inactive
OC(CN1CCCCC1)Cn1c2ccccc2c2cc(Br)ccc21 (stereo not drawn)	MEKK2mut PB1 HTS 35.0, MEKK2wt PB1 HTS 161.0 | MEKK2wt confirm inactive | MEKK2mut confirm inactive | MEKK3-MEK5 inh inactive
COc1ccc2[nH]c(C)c(CCNC(=S)Nc3ccc(F)cc3)c2c1	none
O=C(Nc1ccccc1)/C(=C/c1cccnc1)NC(=O)c1ccco1	MEKK3 PB1 HTS 129 | MEKK2wt confirm inactive | MEKK2mut confirm inactive | MEKK3-MEK5 inh inactive
O=C(CN1CCCc2ccccc21)NCCc1ccc(F)cc1	MEKK3 PB1 HTS 45[inhibitor] | MEKK2wt confirm inactive | MEKK2mut confirm inactive | MEKK3-MEK5 inh inactive
Cc1c(Br)c([N+](=O)[O-])nn1CC(=O)NCc1ccco1	none
O=C1CCCc2c1[nH]c1ccccc21	MEKK3 PB1 HTS 128.0 | MEKK2wt confirm inactive | MEKK2mut confirm inactive | MEKK3-MEK5 inh inactive
COC(=O)c1c(-c2ccc(OC)cc2)oc2ccc(-c3ccc(OC)nc3)cc12	none
O=C(Cc1coc(-c2ccc(F)cc2)n1)Nc1ccccc1	MEKK3 PB1 HTS 2.0[inhibitor], MEKK2wt PB1 HTS 2.0[inhibitor] | MEKK2wt confirm inactive | MEKK2mut confirm inactive | MEKK3-MEK5 inh inactive
COCCNC(=O)CN(C(=O)CCC(=O)Nc1ccccn1)c1ccccc1F	MEKK3 PB1 HTS 70[inhibitor] | MEKK2wt confirm inactive | MEKK2mut confirm inactive | MEKK3-MEK5 inh inactive
COC(=O)C1=C(N)N(c2ccccc2F)C2=C(C(=O)CC(C)(C)C2)C1c1ccc(OC)c(OC)c1 (stereo not drawn)	none
COc1ccc(CCN2C(=O)C(Oc3ccccc3)C2c2ccc3c(c2)OCO3)cc1 (stereo not drawn)	MEKK3 PB1 HTS 150.0 | MEKK2wt confirm inactive | MEKK2mut confirm inactive | MEKK3-MEK5 inh inactive
Cc1ccc(C(=O)Nc2ccc(Br)c(C(F)(F)F)c2)cc1	MEKK2wt PB1 HTS 170.0 | MEKK2wt confirm inactive | MEKK2mut confirm inactive | MEKK3-MEK5 inh inactive
O=C(CCn1nnc2ccccc21)N1CCC(O)(c2cccc(F)c2)CC1	none (no result: Mot1-301 SUMO)
FC(F)Sc1ccc(NC(=S)NC2CCC(NC(=S)Nc3ccc(SC(F)F)cc3)CC2)cc1 (stereo not drawn)	MEKK2wt PB1 HTS 145 | MEKK2wt confirm inactive | MEKK2mut confirm inactive | MEKK3-MEK5 inh inactive
COc1cc(CNCCCN2CCOCC2)cc(Br)c1OCc1ccc(Cl)cc1	MEKK2wt PB1 HTS 158 | MEKK2wt confirm inactive | MEKK2mut confirm inactive | MEKK3-MEK5 inh inactive
CC(=O)Nc1ccc(S(=O)(=O)NCc2ccc3c(c2)cc(C)n3C)cc1	MEKK3 PB1 HTS 70[inhibitor], MEKK2wt PB1 HTS 50[inhibitor] | MEKK2wt confirm inactive | MEKK2mut confirm inactive | MEKK3-MEK5 inh inactive
O=C(Nc1ccsc1C(=O)O)c1cccc(Oc2ccccc2)c1	none
Cc1c2cnn(CC(=O)NC3CCCC3)c(=O)c2c(C)n1Cc1ccccc1	none
